# nsP2pro inh: blocks chikungunya virus nsP2 protease peptide cleavage; Potency, µM (titrated, usually from 24.9 µM), for the others: at the highest dose activity change, negative = inhibition, hits mostly inhibitors; FRET peptide cleavage, nsP2pro, fluorescence 1 h; Q8JUX6; hit rate 1.1% among 31,000; also: nearly all actives have a fitted effect of over 60% in size
#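 Enzyme 150 nM, substrate 2.5 uM (both final); Tris-HCl 10 mM pH 8.0 + 0.01% Tween 20; cpd up to 25 uM, 7 pts; 15 min preinc., 1 h RT; fluorescence ex 525/em 598.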
# nsP2 cell sec: inhibits CHIKV nsP2 protease in cells | hit rate 10% among 450 | cell-based CHIKV nsP2 protease reporter assay | Potency, µM (doses to about 51.1 µM), for the others: top-dose activity change, negative = inhibition, most hits filed as inhibitors | shares compounds with nsP2pro inh; also: nearly all actives have a fitted effect of over 70% in size
# Target sequence (Q8JUX6 220-798 limits assumed): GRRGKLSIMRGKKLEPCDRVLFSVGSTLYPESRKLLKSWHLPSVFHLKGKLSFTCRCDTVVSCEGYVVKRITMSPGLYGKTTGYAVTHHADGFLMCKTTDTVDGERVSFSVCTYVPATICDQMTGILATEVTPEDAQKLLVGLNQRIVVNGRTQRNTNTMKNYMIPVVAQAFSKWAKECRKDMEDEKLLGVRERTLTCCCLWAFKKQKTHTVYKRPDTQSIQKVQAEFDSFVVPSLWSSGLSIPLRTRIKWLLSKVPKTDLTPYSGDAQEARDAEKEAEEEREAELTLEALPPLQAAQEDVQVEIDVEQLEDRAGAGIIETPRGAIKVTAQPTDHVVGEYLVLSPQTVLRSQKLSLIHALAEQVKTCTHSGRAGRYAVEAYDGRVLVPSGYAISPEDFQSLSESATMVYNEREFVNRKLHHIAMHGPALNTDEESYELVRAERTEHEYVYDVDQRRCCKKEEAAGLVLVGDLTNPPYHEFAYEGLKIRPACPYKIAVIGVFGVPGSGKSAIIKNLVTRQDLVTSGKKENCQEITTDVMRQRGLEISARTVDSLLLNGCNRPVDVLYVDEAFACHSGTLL
# CHIKV NSP2 FL: selectivity test for CHIKV nsP2 protease inhibitors: full-length NSP2. shares compounds with nsP2pro inh. Full-length CHIKV NSP2 protease enzymatic counterscreen. Potency, µM (titrated, usually from 50.7 µM), for the others: at the top dose activity change, negative = inhibition, most hits filed as inhibitors. hit rate 39% among 410; also: nearly all actives have a fitted effect of over 65% in size
# Furin counterscr: inhibits human furin in a CHIKV nsP2 protease selectivity counterscreen | shares compounds with nsP2pro inh | Recombinant human furin enzymatic counterscreen, fluorogenic substrate | Potency, µM (doses to about 50.6 µM), without a hit: at the highest dose activity change, negative = inhibition, most hits filed as inhibitors | hit rate 6% among 410 | AID 1964102
# nsP2 NS23 pep: nsP2pro inhibition on native NS2/3 peptide substrate. shares compounds with nsP2pro inh. Purified CHIKV nsP2 protease, endogenous NS2/3 peptide cleavage. Potency, µM (doses to about 51 µM), inactives show top-dose activity change, negative = inhibition, actives largely listed as inhibitors. hit rate 34% among 410; also: nearly all actives have a fitted effect of over 55% in size
# Papain counter: inhibits papain in a CHIKV nsP2 protease selectivity counterscreen; shares compounds with nsP2pro inh; hit rate 5% among 410; Potency, µM (top dose mostly 51 µM), for inactives: at the highest dose activity change, negative = inhibition, most hits filed as inhibitors; AID 1964104; purified papain protease activity, enzymatic inhibition
# nsP2pro conf qHTS: CHIKV nsP2 protease inhibition, confirmatory qHTS | shares compounds with nsP2pro inh | CHIKV nsP2 protease enzymatic activity, qHTS | Potency, µM (top dose mostly 25.5 µM), without a hit: at the top dose activity change, negative = inhibition, most hits filed as inhibitors | hit rate 43% among 410; also: nearly all actives have a fitted effect of over 75% in size
# HCV NS3 counter: HCV NS3/4A protease inhibition, counterscreen. hit rate 20% among 410. HCV NS3/4A protease biochemical counterscreen. AID 1964106. Potency, µM (titrated, usually from 50.9 µM), hits mostly inhibitors. shares compounds with nsP2pro inh; also: nearly all actives have a fitted effect of over 55% in size
# Starred values were filed as active, the others as inactive; i = inactive; ? = inconclusive; [ ] = remark or other dose. The full list was thinned out, with hits kept by preference. Calls follow the shape of the full dose curve. % is scaled to controls: 0 for no effect and ±100 for the full control effect; potency is read from the fitted curve at half-maximal effect.
SMILES,nsP2pro inh,others
COc1ccc(-c2cc(C(=O)N3CCOC(c4ccc(F)cc4)C3)[nH]n2)cc1 (centres undefined),i,
CC1(C)CCC[C@@]2(C)[C@H]1[C@H](O)C=C1COC(=O)[C@@]12O,-13%,
Cc1ccc(-c2cc3n(n2)CCCN(C(=O)c2cc(CN4CCOCC4)on2)C3)o1,1µM*,nsP2 cell sec=-9%;CHIKV NSP2 FL=15µM*;Furin counterscr=-7%;nsP2 NS23 pep=?;Papain counter=-5%;nsP2pro conf qHTS=7.1µM*;HCV NS3 counter=?
Cn1nnnc1Sc1ncnc2scc(-c3cccc(Br)c3)c12,4%,
COc1cc(C(=O)OC[C@H]2O[C@H](O[C@@]3(CO)O[C@@H](CO)[C@H](O)[C@H]3O)[C@H](O)[C@@H](O)[C@@H]2O)ccc1O,-18%[10 µM],
Oc1c(Br)cc(Br)cc1CNC1CCC(O)CC1 (centres undefined),8.8µM*,nsP2 cell sec=-7%;CHIKV NSP2 FL=-5%;Furin counterscr=4%;nsP2 NS23 pep=-7%;Papain counter=-7%;nsP2pro conf qHTS=-17%;HCV NS3 counter=i
CN1CCC(N2CC[C@H](c3nc4ccc(C(F)(F)F)cc4[nH]3)C2)CC1,i,
C=C(C)C(=O)OC1CC(CO)CCC/C(CO)=C/C2OC(=O)C(=C)C21 (centres undefined),-20%,
Cc1ccc(S(=O)(=O)O)cc1,7%,
CCc1nc2c(cnn2-c2ccc(C)cc2)c(=O)n1Cc1ccccc1,-19%,
CC(C)CCNC(=O)[C@H](CC(C)C)NC(=O)[C@H]1O[C@@H]1C(=O)NCc1cccc(C#N)c1,2.5µM*,nsP2 cell sec=?;CHIKV NSP2 FL=6.5µM*;Furin counterscr=1%;nsP2 NS23 pep=5.8µM*;Papain counter=2.6µM*;nsP2pro conf qHTS=2.5µM*;HCV NS3 counter=i
CCOc1ccc(/C=C/C(=O)Nc2sc3c(c2C(=O)OC)C(C(=O)OC)CC3)cc1 (centres undefined),2.8µM*,nsP2 cell sec=-10%;CHIKV NSP2 FL=?;Furin counterscr=2%;nsP2 NS23 pep=4.7µM*;Papain counter=-2%;nsP2pro conf qHTS=3.7µM*;HCV NS3 counter=i
COc1ccc(C2NC(=O)c3ccccc3N2)cc1COc1c(C)cc(NC(C)=O)cc1C (centres undefined),-1%,
O=C(Cc1cccc(Cl)c1)NC1CCN(Cc2ccc(-c3ccsc3)cc2)C1 (centres undefined),2%,
CCc1cccc(CC)c1OCc1cc(C2Nc3ccccc3C(=O)N2Cc2ccco2)ccc1OC (centres undefined),4%,
CCNC(=O)N1CCCC(Cc2noc(-c3cnccn3)n2)C1 (centres undefined),-4%,
Cc1noc(C)c1C(=O)N1CCN(S(=O)(=O)c2ccc(Cl)nc2)C(=O)C1,0%,
O=C(Cc1ccccn1)NCCNC(=O)c1ccc(-c2cccc(C(F)(F)F)c2)cc1,i,
CN1C(=O)C(c2ccccc2)CC12CCN(S(=O)(=O)N(C)C)CC2 (centres undefined),i,
N#Cc1nc(-c2cccc3ccccc23)oc1Nc1ccccc1,-3%,
COC[C@@H]1OC(=O)/C(=C\N(C)CCCN(C)C)C2=C(O)C(=O)C3=C([C@@H](OC(C)=O)C[C@@]4(C)[C@@H]3CC[C@@H]4O)[C@@]21C,-11%,
CCOc1ccc(S(=O)(=O)N2CCN(c3ccc(Cl)c(Cl)c3)CC2)c2ccccc12,-22%,
CCC(=O)NC(c1ccc(C)cc1)c1cc([N+](=O)[O-])c2cccnc2c1O (centres undefined),i,
COc1ccccc1-c1nc(NCc2ccc(-c3cccnc3)cc2)c2ccccc2n1,i,
C=CCN1CCN(C(=O)[C@@H]2Cc3c[nH]c4cccc(c34)[C@H](CC(C)C)N2)CC1,-18%[39.2 µM],
SMILES,nsP2pro inh,others
COC(=O)C#Cc1ccc([N+](=O)[O-])cc1,0.99µM*,nsP2 cell sec=?;CHIKV NSP2 FL=1.2µM*;Furin counterscr=-6%;nsP2 NS23 pep=2.9µM*;Papain counter=-12%;nsP2pro conf qHTS=0.56µM*;HCV NS3 counter=i
C/C(=C(\CCOC(=O)c1ccccc1)SS/C(CCOC(=O)c1ccccc1)=C(/C)N(C=O)Cc1cnc(C)nc1N)N(C=O)Cc1cnc(C)nc1N,8.8µM*,nsP2 cell sec=-3%;CHIKV NSP2 FL=13µM*;Furin counterscr=-8%;nsP2 NS23 pep=5.8µM*;Papain counter=-9%;nsP2pro conf qHTS=8µM*;HCV NS3 counter=5.8µM*
CC(=O)N1CCc2sc(C(=O)NC3CCN(Cc4ccccc4)CC3)cc2C1,1%,
NCCCC[C@H](NC(=O)[C@@H]1CCCN1C(=O)[C@@H]1CSSC[C@H](N)C(=O)N[C@@H](Cc2ccccc2)C(=O)N[C@@H](Cc2ccccc2)C(=O)N[C@@H](CCC(N)=O)C(=O)N[C@@H](CC(N)=O)C(=O)N1)C(=O)NCC(N)=O,-12%,
CC(C)C(=O)N1Cc2ccccc2NC(=O)C12CCNC2 (centres undefined),-8%[39.2 µM],
CC1CCC(=O)CC(O)C(O)CC(=O)O1 (centres undefined),?,nsP2 cell sec=0%;CHIKV NSP2 FL=5%;Furin counterscr=-7%;nsP2 NS23 pep=-9%;Papain counter=-6%;nsP2pro conf qHTS=-20%;HCV NS3 counter=i
CCCOC(=O)c1ccccc1,-4%,
CC(N)Cc1c[nH]c2ccccc12 (centres undefined),-12%,
N#CNC(=O)c1ccc(-n2cccc2/C=C2\NC(=O)N(CC(=O)Nc3ccc(F)cc3)C2=O)cc1,0%,
N#Cc1cccc(C(=O)N2CCCOCCNC(=O)CC2)c1,-10%,
CC(=O)OCC1=C(C(=O)O)N2C(=O)[C@@H](NC(=O)[C@H](N)c3ccccc3)[C@H]2SC1,-19%,
Cc1oc(-c2ccc(C(=O)NCCCOC(C)C)cc2)nc1CS(=O)(=O)c1ccccc1,-18%,
Cc1ccsc1C(=O)N1CCCC(CN2CCCC2)CC1 (centres undefined),5%,
Cc1nn(Cc2ccccc2)c(C)c1[C@@H]1C=C[C@@H](NC(=O)c2cccs2)C1,-4%[39.2 µM],
CC(=O)O[C@@H]1[C@H](O[C@@H]2O[C@H](CO)[C@@H](O)[C@H](O)[C@H]2O)[C@@H](O[C@@H]2O[C@@H](C)[C@H](O)[C@@H](O[C@@H]3O[C@H](CO)[C@@H](O)[C@H](O)[C@H]3O)[C@H]2O)[C@H](OC(=O)C23CCC4(C)C(=CCC5C6(C)CC(O)C(O[C@@H]7O[C@H](C(=O)O)[C@@H](O)[C@H](O)[C@H]7O)C(C)(C(=O)O)C6CCC54C)C2CC(C)(C)CC3O)O[C@@H]1C (some centres undefined),-10%[5.1 µM],
COc1ccc(-c2cc([C@H]3CN4CC[C@H]3C[C@@H]4CNC(=O)NC3CCCCC3)n(C)n2)cc1,12%,
O=c1cc2nc(-c3ccccc3)nc(SCCN3CCC(F)(F)CC3)n2[nH]1,12%,
O=C(/C=C\n1cnc(-c2cc(C(F)(F)F)cc(C(F)(F)F)c2)n1)NNc1ccccn1,35%,
CC(C)(O)CNc1ncc(-c2ccnc(Nc3ccnc(Cl)c3)n2)c(CC2CC2)n1,11%,
CCOC(=O)c1c(Nc2ccccc2)nnc(-c2ccccc2)c1-c1ccccc1,-16%,

# Screening data as filed in PubChem BioAssay.
